In PubChem BioAssay:
Values joined by “and” are separate entries in the source; they are usually repeats but may differ in a detail not shown here. Identical values can stand only once. Active and inactive are the calls of the source.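 The calls were made as follows, unless noted: active = compounds whose cell count with miR-34 switched on is under 0.7 times the count with it off; inactive = the rest.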

Assays:
[1] = sensitizers of A549 cells to miR-34 induction, primary screen, imaging, A549 dox-inducible miR-34, nuclei and caspase counts (AID 1347080); settings: A549 miR-34 inducible, Hoechst nuclei count, 48 h
[2] = survival rescue of mitochondrial mutant cells in low glucose, primary screen, MELAS cybrids, Rieske KO mouse fibroblasts, CellTiter-Glo (AID 1508586;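 active = mean z-score across replicates of 1.96 or higher in either the MELAS or the Rieske mutant cell line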;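 also: z relative to plate mean and SD of compound and empty wells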)
[3] = test system: Hepatitis C virus NS3 helicase; assay: HCV NS3 helicase inhibitors, primary screen, biochemical, fluorescence polarization, LOPAC1280 library (AID 687035; in the data active = inhibition above about 37%); settings: Purified HCV NS3 helicase, Cy5-dT15 ssDNA binding fluorescence polarization; stronger effect = higher value; concentration not given here
[4] = Cy5 fluorescence quenching or enhancement artefacts, artefact control for HCV NS3 helicase inhibitor project, biochemical, LOPAC1280 (AID 687037; call rule not given here); settings: Cy5-DNA-NS3h complex fluorescence interference counterscreen
[5] = phospholipid biosynthesis inhibitors in animal cells, primary screen, cell-based, LOPAC library, screen 4 (AID 1347384; call rule not given here); settings: phospholipid biosynthesis inhibition screen, at 10 µM
[6] = viability rescue of complex I mutant cybrids, primary screen, cell-based, galactose medium, ATP luminescence (AID 1645843;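 active = z-score of at least 1.8 in each of two replicates, scored against plate mean and spread of sample wells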;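 also: positive z means more ATP and so rescue of galactose-driven cybrid death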); settings: complex I mutant cybrid cells, 72 h, stronger effect = higher value
[7] = circadian clock period modulators, cell-based, LOPAC library, luminescence reporter (AID 2774; call rule not given here;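 also: values are relative to mean of DMSO wells on each plate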); settings: circadian reporter cells, at 7 µM, actives lie on both sides
[8] = stronger effect = lower value, cell number ratio, induced over uninduced
[9] = measured here: relative caspase fold change +Dox/-Dox
[10] = measured here: total cells with miR-34 induction, stronger effect = lower value
[11] = measured here: total cells without miR-34 induction
[12] = MELAS cybrid survival, CellTiter-Glo 48 h, stronger effect = higher value
[13] = Rieske KO mouse fibroblast survival, CellTiter-Glo 72 h

Compound	fold change [1, 8]	fold change [1, 9]	cell count [1, 10]	cell count [1, 11]	z-score [2, 12]	z-score [2, 13]	inhibition [3]	fluorescence ratio (interference) [4]	outcome [5]	z-score [6]	period change [7]
Cc1ccc(S(=O)(=O)c2ccc([N+](=O)[O-])o2)cc1	1.58 (inactive)	0.353	1860	1180	-1.09 (inactive)	-6.94					
CC(CCC(=O)O)C1CC[C@H]2[C@@H]3CC(O)[C@@H]4CC(O)CC[C@]4(C)[C@@H]3CC[C@]12C (some centres not stated)	0.928 (inactive)	0.729	9520	10300	-0.299 (inactive)	0.38					
CCOC(=O)O[C@@]1(C(=O)OCCl)CC[C@H]2[C@@H]3CCC4=CC(=O)C=C[C@]4(C)[C@@H]3C(O)C[C@@]21C (some centres not stated)	0.859 (inactive)	1.25	5320	6190	-0.313 (inactive)	-0.191					
CC(C)(Cc1ccc2ccccc2c1)NCC(O)COc1cccc(Cl)c1C#N (configuration not stated)	0.92 (inactive)	0.745	8560	9310	-0.327 (inactive)	0.584					
Nc1nc(Cl)nc2c1ncn2C1OC(CO)C(O)C1F (configuration not stated)	1.03 (inactive)	0.719	1700	1650	0.651 (inactive)	-0.114					
CCOc1cc(C(CS(C)(=O)=O)N2C(=O)c3cccc(NC(C)=O)c3C2=O)ccc1OC (configuration not stated)	0.919 (inactive)	0.498	8660	9420	-0.371 (inactive)	-0.546					
CC(=O)/C=C1\C(=O)N(C)c2ccccc21	0.98 (inactive)	1.31	6920	7060			-2% (inactive)	0.9 (inactive)	inactive	-1.48 (inactive)	
N#CC1CCCN1C(=O)CNC12CC3CC(CC(O)(C3)C1)C2 (configuration not stated)	0.959 (inactive)	0.68	8400	8750	-0.00674 (inactive)	0.11					
COc1cc(N)c(Cl)cc1C(=O)OCCN1CCCCC1	1.11 (inactive)	1.42	10600	9550			-5% (inactive)	1 (inactive)	inactive	0.695 (inactive)	
O=C1/C(=C/c2ccsc2)CC/C1=C\c1cccs1	0.99 (inactive)	1.31	9920	10000			-4% (inactive)	1 (inactive)	inactive	1.23 (inactive)	
O=C1CN(/N=C/c2ccc(-c3ccc([N+](=O)[O-])cc3)o2)C(=O)N1	0.852 (inactive)	0.844	3600	4220					inactive		0.19 h (inactive)
C=CC(C)(O)CCC1[C@@]2(C)CCCC(C)(C)C2CC[C@@]1(C)O (some centres not stated)	0.916 (inactive)	0.879	8210	8970	-0.292 (inactive)	-0.0842					
CC(C)CC(NC(=O)C(CCc1ccccc1)NC(=O)CN1CCOCC1)C(=O)NC(Cc1ccccc1)C(=O)NC(CC(C)C)C(=O)[C@@]1(C)CO1 (some centres not stated)	0.898 (inactive)	1.94	778	867	-0.243 (inactive)	-3.69					
CC(C)(C)c1cc(C(=O)C(C#N)=NNc2cccc(Cl)c2)no1	0.873 (inactive)	0.45	4320	4950	-0.557 (inactive)	-3.22					
CC(=O)O[C@@]1(C(C)=O)CC[C@H]2[C@@H]3CCC4=CC(=O)CCC4=C3C(c3ccc(N(C)C)cc3)C[C@@]21C (some centres not stated)	1.04 (inactive)	0.797	6660	6380	-0.373 (inactive)	-0.0703					
O=C(CCCCCN1CCN(c2ccccc2-c2ccccc2)CC1)NC1CCCc2ccccc21 (configuration not stated)	1.17 (inactive)	1.11	6130	5250			0% (inactive)	1 (inactive)	inactive	-1.38 (inactive)	
Cc1onc(-c2ccccc2Cl)c1C(=O)NC1C(=O)N2C(C(=O)O)C(C)(C)S[C@@H]12 (some centres not stated)	0.964 (inactive)	0.778	9670	10000	-0.365 (inactive)	0.485					
CC(C)(C)c1cc(C=C(C#N)C(N)=S)cc(C(C)(C)C)c1O	0.89 (inactive)	0.706	3790	4260	-0.383 (inactive)	-0.375					
CNCCc1cnc(CCC(c2ccccc2)c2ccccc2)[nH]1	1.13 (inactive)	0.656	5430	4810			-4% (inactive)	1 (inactive)	inactive	-0.725 (inactive)	
CCc1c(Cl)c(O)c(Cl)c(O)c1C(=O)OC1C(C)OC(OCC2=CC=CCC(O)C(C)=CC(CC)C(O[C@@H]3OC(C)(C)C(OC(=O)C(C)C)C(O)C3O)C(C)=CC(C)=CC[C@H](C(C)O)OC2=O)C(OC)C1O (some centres not stated)	0.841 (inactive)	0.698	6980	8290	-0.301 (inactive)	-0.0909					
CNC1CN(c2ccc3c(=O)c(C(=O)O)cn(-c4nccs4)c3n2)CC1OC (configuration not stated)	1.31 (inactive)	0.345	1410	1080	2.91 (active)	-1.95					

Compound	fold change [1, 8]	fold change [1, 9]	cell count [1, 10]	cell count [1, 11]	z-score [2, 12]	z-score [2, 13]	inhibition [3]	fluorescence ratio (interference) [4]	outcome [5]	z-score [6]	period change [7]
CCn1c2ccccc2c2cc(Nc3ccnc(NCCCN4CCOCC4)n3)ccc21	1.23 (inactive)	0.454	2810	2280	-0.307 (inactive)	0.428					
Cc1cc(OCCCS(C)(=O)=O)cc(C)c1-c1cccc(COc2ccc3c(c2)OCC3CC(=O)O)c1 (configuration not stated)	0.928 (inactive)	0.766	7480	8070	-0.428 (inactive)	0.0224					
COc1cc2c(cc1OC)CC(=O)N(CCCN(C)CC1Cc3cc(OC)c(OC)cc31)CC2 (configuration not stated)	0.865 (inactive)	1.23	8090	9350	-0.285 (inactive)	0.346					
Cc1cc2c(C(=O)NCC(C)c3ccccc3)c(O)c(O)cc2c(O)c1-c1c(C)cc2c(C(=O)NCC(C)c3ccccc3)c(O)c(O)cc2c1O (configuration not stated)	1.07 (inactive)	0.503	2050	1910	-0.836 (inactive)	-6.52					
CCCC(CCC)C(=O)OC1CC2CCC(C1)[N+]2(C)C (configuration not stated)	0.959 (inactive)	1.54	9840	10300			0% (inactive)	1.1 (inactive)	inactive	-0.005 (inactive)	
Nc1nccc2c1ncn2C1C=C(CO)C(O)C1O (configuration not stated)	0.968 (inactive)	0.366	4640	4800	-0.724 (inactive)	-1.41					
C=C1C[C@@]23CC[C@H]4[C@@](C)(CCC[C@@]4(C)C(=O)O)[C@@H]2CC[C@]1(O)C3	0.931 (inactive)	1.06	9720	10400			-3% (inactive)	1 (inactive)	inactive	0.98 (inactive)	
N#CCC(C1CCCC1)n1cc(-c2ncnc3[nH]ccc23)cn1 (configuration not stated)	1.03 (inactive) and 0.94 (inactive)	0.563 and 1.09	8730 and 7580	8490 and 8060	-0.347 (inactive) and -0.642 (inactive)	0.0258 and -0.766					
CC(C)(C)c1ccc(-c2nc3ccccc3[nH]2)cc1	0.982 (inactive)	0.555	8150	8300	-0.625 (inactive)	-3.26					
O=C(c1ccc(Cl)cc1)N1CCN(c2ccc([N+](=O)[O-])c3ncccc23)CC1	0.912 (inactive)	1.42	6530	7170			0% (inactive)	1 (inactive)	inactive	-1 (inactive)	
CC(C)(C)NC(=O)C1CC[C@H]2[C@@H]3CC[C@H]4NC(=O)C=C[C@]4(C)[C@@H]3CC[C@]12C (some centres not stated)	1.03 (inactive)	1.3	8400	8170	-0.417 (inactive)	0.72					
Cc1c(C(=O)Nc2ccc(N3CC(C)OC(C)C3)nc2)cccc1-c1ccc(OC(F)(F)F)cc1 (configuration not stated)	0.962 (inactive)	0.609	6270	6520	-0.33 (inactive)	0.503					
Cc1cc(Cn2cnc3c2C[C@@H](C(=O)O)N(C(=O)C(c2ccccc2)c2ccccc2)C3)ccc1N	1.01 (inactive)	2.03	10300	10200			0% (inactive)	1 (inactive)	inactive	0.405 (inactive)	
COc1ccc(CCn2nnnc2C2(c3ccc(C)cc3)CC2)cc1	1.09 (inactive)	0.893	8770	8010			-4% (inactive)	1.1 (inactive)	inactive	-0.23 (inactive)	
Oc1ccc(C2COc3cc(O)ccc3C2)cc1 (configuration not stated)	1.04 (inactive) and 0.979 (inactive)	1.09 and 0.678	6090 and 7580	5860 and 7740	-0.326 (inactive)	-0.182					
CC(=O)OC1C[C@@H]2CC[C@@H]3[C@@H](CC[C@]4(C)C(OC(C)=O)C([N+]5(C)CCCCC5)C[C@@H]34)[C@@]2(C)CC1[N+]1(C)CCCCC1 (some centres not stated)	0.982 (inactive)	0.749	10400	10600	-0.344 (inactive)	0.747					
C[C@]12CC[C@H]3c4ccc(O)cc4CC[C@H]3[C@@H]1CCC2OC(=O)CCC1CCCC1 (some centres not stated)	0.984 (inactive)	0.876	8050	8180	-0.17 (inactive)	-0.155					
COC1CC2CCC(C)[C@@](O)(O2)C(=O)C(=O)N2CCCCC2C(=O)OC(C(C)CC2CCC(OCCO)C(OC)C2)CC(=O)C(C)C=C(C)C(O)C(OC)C(=O)C(C)CC(C)C=CC=CC=C1C (some centres not stated)	1.03 (inactive)	1	4550	4420	0.115 (inactive)	1.87					
N#Cc1cc(CN2CCC(Nc3ncnc4sc(Cl)cc34)CC2)ccc1F	0.932 (inactive)	0.447	6280	6740	-0.501 (inactive)	-0.555					
COC(c1ccccc1)(c1ccccc1)C(Oc1nc(C)cc(C)n1)C(=O)O (configuration not stated)	0.951 (inactive)	0.955	7820	8220	-0.106 (inactive) and 0.539 (inactive)	0.0441 and -0.167					
CC1OC(O)C(O)C(O)C1O (configuration not stated)	0.984 (inactive)	1	7230	7350	-0.0523 (inactive)	-0.0922					
